Assay results as given in ChEMBL document CHEMBL3988442, “University of Dundee, Small-Polar-MMV Screening Library” (2021).
Out of some 48,000 compounds screened, about 13,000 (27%) showed an effect of 50% or more. This is one part of the list.

test system: Wolbachia pipientis; experiment: Anti-Wolbachia Cell-Based Screen; type: functional; design: scale not given: in the data most compounds retested in dose-response had high values; conditions: 5 µM

| Compound | Percent Effect [%] |
| --- | --- |
| O=C(c1ccco1)N1CC[C@@H]2O[C@H](COCC3CCOCC3)CC[C@@H]21 | -18.62 |
| CCS(=O)(=O)N1CCN(C(=O)NC(C)C)CC2(CC(=O)N(C)C2)C1 (stereo unspecified) | -2.042 |
| CCN(Cc1cnn(CC)c1)C(=O)Cn1c(=O)c(C)nc2ccccc21 | -5.598 |
| CC(C)NC(=O)N1CCN(S(=O)(=O)C2CC2)CC2(CC(=O)N(C)C2)C1 (stereo unspecified) | -16.72 |
| COc1ccnc(N2CCN(C(=O)Cc3ccc(C)s3)CC2)n1 | 0.2283 |
| CCN1CC2(CCN(C(=O)C(C)Oc3cccc(Cl)c3)CC2)OC1=O (stereo unspecified) | -19.97 |
| CNC(=O)[C@@]12CCC3(CCNCC3)[C@@H]1CN(S(C)(=O)=O)C2 | 151.6 |
| CC(C)CN1CCN(Cc2nc3ccccc3[nH]2)[C@H]2CS(=O)(=O)C[C@H]21 | -2.653 |
| COc1ccccc1OC1(C(=O)O)CCN(c2ncccc2F)CC1 | -11.09 |
| CCN1C(=O)[C@]2(CC[C@@H]3CN(C(=O)NCC(C)C)C[C@@H]32)N=C1C | 1.741 |
| COc1ccc(CN2C[C@@H]3OCC(=O)N(Cc4nccn4C)[C@@H]3C2)cc1 | -2.723 |
| CCOCCC(=O)NC(c1noc(C)n1)c1ccccc1F (stereo unspecified) | -21.83 |
| COc1cccc(N2CC3(CCN(c4cc(OC)ncn4)C3)CC2=O)c1 (stereo unspecified) | -36.15 |
| Cc1cc(CN2CCC3(CC2)CC(C(=O)O)N(C(=O)C2CC2)C3)oc1C (stereo unspecified) | -10.16 |
| O=C(O)C(F)(F)F.O=C1CC(c2ccncc2)C2(CCN(C(=O)NC3CC3)CC2)N1 (stereo unspecified) | -11.64 |
| COCc1cccc(CNc2cnn(C(C)(C)C)c(=O)c2Cl)c1 | -38.78 |
| CCOc1ncnc2c1CCN(C(=O)c1ccncc1F)CC2.O=C(O)C(F)(F)F | -6.025 |
| Cc1ccccc1C(C(=O)NCc1nc(-c2ncccn2)no1)N(C)C (stereo unspecified) | -2.983 |
| Cc1ccoc1C(=O)NCCOc1ccc(C(F)(F)F)cn1 | -4.463 |
| Cc1c(Cl)cccc1NC(=O)N1CCC2(CC1)NC(=O)CC2C(=O)O (stereo unspecified) | -2.177 |
| CC1=C(c2ccc(F)cc2)S(=O)(=O)N=C1N1CCc2ccccc21 | 117.2 |
| COC[C@H]1CCCN1c1nccc(-c2cnn(-c3ccccc3C)c2)n1 | 94.7 |
| CCc1oc(C(=O)NC(C)c2ncn[nH]2)cc1CN1CCCC1 (stereo unspecified) | 82.75 |
| CC(=O)NCCCC(=O)N1CCC(Sc2cccc(C)c2)CC1 | 104.7 |

| Compound | Percent Effect [%] |
| --- | --- |
| O=C(Nc1ccc(CCN2CCC(O)CC2)cc1)C1CCOCC1 | 8.941 |
| Cc1ccc(CN2CC[C@H]3OCC[C@@H](C(=O)NCC4CC4)[C@@H]3C2)s1.O=C(O)C(F)(F)F | -8.513 |
| CCN(CC)[C@@H]1CN(C(=O)c2ccc(C#N)cc2)[C@@H]2CCCO[C@H]12.O=C(O)C(F)(F)F | -2.681 |
| Cc1cc(NC(=O)CN2CCc3nn(C)c(=O)cc3C2)no1 | -3.841 |
| CS(=O)(=O)N1CCOCC12CCN(c1nncs1)CC2 | 4.354 |
| COc1cccc(Cn2cccc(C#N)c2=O)c1 | -6.219 |
| CCN1C(=O)CC[C@@H]2N(C(=O)CCn3nccc3C)CCCC[C@@]21C | 96.02 |
| Cc1cc(CS(=O)(=O)N(C)C(C)c2ccc(F)cc2)on1 (stereo unspecified) | -9.775 |
| CCOC(=O)[C@H]1[C@@H](O)C(=O)N(C)C12CCN(C(=O)OCC)CC2 | 113.4 |
| O=c1oc(-c2ccc(F)cc2)nn1CC1CCOC1 (stereo unspecified) | -10.24 |
| N#Cc1ccc(NCc2cccc(COC3CCOCC3)c2)nc1 | -4.004 |
| O=C(CC1CSc2nccc(=O)n21)NCc1cc(-c2ccco2)on1 (stereo unspecified) | -4.448 |
| COCCN1C[C@H]2CCN(C(C)=O)CC[C@H]2S1(=O)=O | -12.61 |
| COc1nc2ccccc2cc1C1CC(=O)Nc2n[nH]c(C3CCC3)c21 (stereo unspecified) | 94.97 |
| Cc1noc(-c2c[nH]nc2C2CCCN2C(=O)c2ccccc2)c1C (stereo unspecified) | 143.3 |
| Cc1nnc(NC(=O)CN2CCCC(c3ccn[nH]3)C2)s1 (stereo unspecified) | 8.304 |
| Cc1nc(CN2Cc3cn(C)nc3C(COCC3CC3)C2)cs1 (stereo unspecified) | -15.47 |
| CNC(=O)[C@@H]1C[C@H](n2cc(-c3ccc(Cl)cc3)nn2)CN1 | 104.7 |
| Cl.O=C(c1ccnc(C2CCNCC2)c1)N1CCCC1 | 87.63 |
| CNC(=O)N1C[C@H]2CC[C@@]3(N=C(c4ccccc4)NC3=O)[C@H]2C1 | -7.438 |
| Cc1ncsc1C(=O)NCCNc1cnccn1 | 4.216 |
| O=C(CCCc1ccccn1)N1CCSC2(CCCCC2)C1 | -12.36 |
| CCn1cc(N)c(-c2nnc3n2CCC3)n1 | 92.6 |
| Cn1ccnc1CNC1CCCN(Cc2noc(C3CC3)n2)C1 (stereo unspecified) | -20.64 |

| Compound | Percent Effect [%] |
| --- | --- |
| CC1c2ncc(COCC3CCOCC3)n2CCN1C(=O)c1ccoc1 (stereo unspecified) | 2.746 |
| COc1cc([C@@H]2N[C@H](c3nccs3)Cc3ccsc32)cc(OC)c1OC | 111.7 |
| Cc1ccc(CC(=O)N(C)CC2(O)CCN(c3ccccn3)C2)s1 (stereo unspecified) | -7.019 |
| CC(C)NS(=O)(=O)c1cc(C(=O)O)cc(-c2ccc3c(c2)OCO3)c1 | 10.97 |
| Cc1nn(C)c(N(C)C)c1CNCc1cccc(OCCN(C)C)c1 | -12.69 |
| O=C(C1CC=CC1)N1CC[C@@H]2O[C@@H](COCC3CCOCC3)CC[C@@H]21 | -9.606 |
| O=C(O)C(F)(F)F.O=C(O)C(F)(F)F.c1cncc(COCc2nnn3c2CN(Cc2ccsc2)CC3)c1 | 109.1 |
| O=C(NCCOCCO)c1cnc(-c2ccccc2)nc1O | -4.282 |
| Fc1cccc(CN2CCC(c3noc(-c4ccncc4)n3)CC2)c1F | 205.5 |
| Cc1nn(CCC#N)c(C)c1CCC(=O)N(C)Cc1ccc(F)cc1F | 10.09 |
| O=C(O)C(F)(F)F.O=C(c1ccoc1)N1C[C@@H]2OCCN(c3ncccn3)[C@@H]2C1 | 85.6 |
| Cc1ccc(N2CC[C@H]3O[C@@H](C(=O)N4CCCO4)CC[C@H]32)nn1.O=C(O)C(F)(F)F | 88.3 |
| OC(CNc1cncc(OCc2ccccc2)n1)c1ccco1 (stereo unspecified) | 3.469 |
| CCCN1Cc2cc(Br)ccc2OCC1=O | 11.44 |
| O=C(O)C(F)(F)F.O=S(=O)(C1CC1)N1CC[C@@H](OCC2CC2)[C@@H]1Cc1ccncc1 | -7.9 |
| COc1ccccc1CCNC(=O)NC(C)COCC(F)(F)F (stereo unspecified) | -18.36 |
| Cc1nc(CN(CCc2ccccc2)C2CCN(C)CC2)no1 | -15.44 |
| O=C(NCc1ccco1)[C@H]1C[C@H]2OCC[C@H]2N(C(=O)c2ccnnc2)C1 | 110.4 |
| O=C(NC1CC1)[C@H]1C[C@H]2OCC[C@H]2N(CC2CC2)C1.O=C(O)C(F)(F)F | -11.18 |
| COc1cc(C)sc1C(=O)NCCC(=O)N(C)Cc1ccccc1 | -13.22 |
| CCOC1COC2(CCN(CC3CCOCC3)CC2)C1.O=C(O)C(F)(F)F (stereo unspecified) | 102.9 |
| COC(=O)CC(c1ccc(OC)c(OC)c1)c1oc(C)cc(=O)c1O (stereo unspecified) | 10.24 |
| CN(C)Cc1ccnc(C2CN(Cc3c(F)cccc3F)CCO2)n1 (stereo unspecified) | 127 |
| CCOCC1COCCC12CCN(C(=O)C1=CCCCC1)CC2 (stereo unspecified) | 5.493 |

| Compound | Percent Effect [%] |
| --- | --- |
| CSCc1cc(F)ccc1CNCc1ccncc1 | 99.15 |
| Cc1cnccc1N1CCCN(C(=O)CCn2ccnc2C)CC1 | -14.43 |
| CNC(=O)[C@@H]1C[C@H](N)CN1S(=O)(=O)c1cc(C)c(Cl)cc1C | 4.211 |
| O=C1CC(c2ccccc2F)c2c(n3ccsc3nc2=O)N1 (stereo unspecified) | 13.25 |
| CCN(CC)C(=O)Cc1csc(C(C)C)n1 | -7.822 |
| Cc1cccc(C(C(=O)NCc2nc(-c3cccnc3)no2)N(C)C)c1 (stereo unspecified) | -3.627 |
| Cc1nc(CN2CCCC(N(C)Cc3nc(CC(C)C)no3)C2)no1 (stereo unspecified) | -5.621 |
| CN(C)CCOCc1cncc2c1CCN(C(=O)c1cscn1)C2 | 84.03 |
| O=C1CN(C(=O)c2nnn(-c3ccc(C(F)(F)F)cc3)n2)CCN1 | 7.084 |
| CS(=O)(=O)c1nccn1Cc1ccc(F)cc1Cl | -6.222 |
| Cn1cc(CCCN2CCN(C(=O)c3cccc(O)c3)CC2)cn1 | -1.766 |
| CCN1CCc2[nH]cnc2C12CCN(c1ncc(C(=O)O)cc1Cl)CC2 | 3.404 |
| CCOc1ccccc1N1CCN(CC2(O)CCCNC2)CC1 (stereo unspecified) | -13.46 |
| Cc1nccnc1-n1c(COCC(=O)O)nc2c(C)cccc21 | -2.278 |
| CC(=O)N(C)C(c1cccnc1)c1ccc(F)c(F)c1 (stereo unspecified) | 0.3352 |
| O=C(CCS(=O)(=O)c1ccccc1)NC1CCOC2(CCOCC2)C1 (stereo unspecified) | 92.28 |
| CC(C)C1CCN(C(=O)NCC(=O)N(C)CC(F)(F)F)CC1 | 101.1 |
| Cc1cc2[nH]cc(C(=O)N3CCCCC3c3ccc(F)cc3)c(=O)n2n1 (stereo unspecified) | -0.32 |
| Cc1cc(N(C)Cc2noc(C)n2)n2nc(C)c(C)c2n1 | 14.08 |
| CN(C)C(=O)[C@H]1C[C@H]2OCC[C@H]2N(CCOc2ccc(Cl)cc2)C1.O=C(O)C(F)(F)F | -1.97 |
| CCc1nnc(CNC(=O)c2cc3c(nc2OC)CCC3)s1 | 18.91 |
| NC1(c2nc(-c3ccccc3)cc(=O)[nH]2)CCCC1 | -3.244 |
| CCCc1cc(C(=O)N(C)Cc2cnn(-c3cccc(OC)c3)c2)[nH]n1 | 1.853 |
| O=C(COc1cccnc1)NCc1nncn1C1CCCCC1 | -1.054 |
